Measurements: the supplement of paper PMC6555819

How the values were obtained:
Test in all cases: PBM binding z-score (relative to random genomic background probes); higher = stronger binding; sequences stand for … in GC…GCGATTGACAGCGTAGAATGAAGG
[1] = system: FXR:RXRa (NR concentration 270 nM, RXRa partner concentration 90 nM)
Procedure, shortened: (§1)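 Ligand-free nuclear receptor dimers were applied to custom Agilent 4×180K protein-binding microarrays whose double-stranded probes carried direct-repeat seeds, single-nucleotide variants, half-site ablations and random human genomic background sequences in 34-nt variable regions. Incubation lasted 1 h. Binding z-scores were computed against the random background probes from regression-normalized fluorescence.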

[2] = system: LXRa:RXRa (NR concentration 270 nM, RXRa partner concentration 90 nM)
Procedure, shortened: as §1

[3] = system: LXRa homodimer (NR concentration 270 nM)
Procedure, shortened: as §1

[4] = system: LXRb:RXRa (NR concentration 270 nM, RXRa partner concentration 90 nM)
Procedure, shortened: as §1

[5] = system: LXRb homodimer (NR concentration 270 nM)
Procedure, shortened: as §1

[6] = system: PPARa:RXRa (NR concentration 270 nM, RXRa partner concentration 90 nM)
Procedure, shortened: as §1

[7] = system: PPARg:RXRa (NR concentration 180 nM, RXRa partner concentration 90 nM)
Procedure, shortened: as §1

[8] = system: PPARg:RXRa 270nM:90nM, anti-RXR (NR concentration 270 nM, RXRa partner concentration 90 nM)
Procedure, shortened: as §1

[9] = system: PPARg:RXRa 30nM:10nM, anti-RXR (NR concentration 30 nM, RXRa partner concentration 10 nM)
Procedure, shortened: as §1

[10] = system: PPARg:RXRa 90nM:30nM, anti-RXR (NR concentration 90 nM, RXRa partner concentration 30 nM)
Procedure, shortened: as §1

[11] = system: PPARg:RXRa DBDmut IVT, anti-RXR (DBD mutation: RXRa K156A/R161A, NR concentration 270 nM, RXRa partner concentration 90 nM)
Procedure, shortened: as §1

[12] = system: PPARg:RXRa IVT, anti-PPARg (NR concentration 270 nM, RXRa partner concentration 90 nM)
Procedure, shortened: as §1

[13] = system: PPARg DBDmut:RXRa IVT, anti-PPARg (DBD mutation: PPARg1 K132A/R137A, NR concentration 270 nM, RXRa partner concentration 90 nM)
Procedure, shortened: as §1

[14] = system: PPARg DBDmut IVT, anti-PPARg (DBD mutation: PPARg1 K132A/R137A, NR concentration 270 nM)
Procedure, shortened: as §1

[15] = system: PPARg homodimer (NR concentration 180 nM)
Procedure, shortened: as §1

[16] = system: PXR:RXRa (NR concentration 270 nM, RXRa partner concentration 90 nM)
Procedure, shortened: as §1

[17] = system: PXR homodimer (NR concentration 270 nM)
Procedure, shortened: as §1

[18] = system: RARa:RXR (NR concentration 270 nM, RXRa partner concentration 90 nM)
Procedure, shortened: as §1

[19] = system: RARa homodimer (NR concentration 270 nM)
Procedure, shortened: as §1

[20] = system: RARb:RXRa (NR concentration 270 nM, RXRa partner concentration 90 nM)
Procedure, shortened: as §1

Sequence	PBM binding z-score [1]	PBM binding z-score [2]	PBM binding z-score [3]	PBM binding z-score [4]	PBM binding z-score [5]	PBM binding z-score [6]	PBM binding z-score [7]	PBM binding z-score [8]	PBM binding z-score [9]	PBM binding z-score [10]	PBM binding z-score [11]	PBM binding z-score [12]	PBM binding z-score [13]	PBM binding z-score [14]	PBM binding z-score [15]	PBM binding z-score [16]	PBM binding z-score [17]	PBM binding z-score [18]	PBM binding z-score [19]	PBM binding z-score [20]
AGTCAAAGTTCCTCTAGGTAACGTAAGATATGCT	-0.245	-0.144	-0.104	-0.00782	-0.432	0.0097	0.612	0.996	0.256	0.424	-0.227	1.14	-0.00849	0.378	-0.0696	0.0815	-0.225	0.241	0.00507	0.881
GCAGACAGGTGAAACGCAGGTAACTTAGGGTGGC	0.0644	-0.18	-0.522	-0.226	-1.05	0.666	0.771	0.226	-0.508	-0.022	1.09	0.626	-0.0838	-0.922	-0.576	-0.333	-0.519	0.279	-0.246	0.798
ACTAGCAGGCCAAGGATCACTCAAGATTAGTCCG	-0.313	-0.212	-0.373	-0.592	-0.598	0.628	2.12	3.37	1.33	2.55	0.88	0.675	-0.388	-0.36	0.0853	-0.479	-0.469	-0.293	0.362	0.296
TCAGGCAGGTGAAGGTAACTCAGGTACGCAGTCG	0.263	1.12	-0.208	0.558	-0.936	0.851	0.226	1.2	2.13	1.73	1.55	1.14	-0.774	-0.917	0.554	0.0794	-0.029	0.355	-0.103	0.92
TGAATGAGGTAAAAGATCAGGGAACGTGGCGTCG	0.359	-0.0204	-0.712	-0.13	-0.307	2.5	3.68	5.02	3.41	5.53	0.669	2.02	0.836	-0.202	0.305	-0.0852	-0.139	0.545	-0.524	0.0467
GCTTACGGGTCAAAGGATATAGCATGAATAGAAT	5.93	3.75	-0.261	3.44	0.261	5.37	5.87	5.9	3.29	5.26	4.24	4.01	1.25	1.03	1.09	3.09	-0.166	3.94	0.713	3.54
CGCACTAGGTCAGAACAGGACAGTGAAGGATGAT	1.58	1.02	-0.057	0.629	-0.258	2.67	4.7	4.2	1.63	3.24	7.11	7.1	0.649	0.931	1.4	1.07	0.443	1.39	0.474	3.02
ACAGACAGGTGACTGAAGGTAACTCAGCTGGACG	0.0674	0.59	-0.72	-0.364	-1.02	0.299	0.781	0.364	-0.0254	0.262	0.539	0.434	0.745	-0.576	-0.875	-0.321	-0.503	0.0913	-0.597	0.563
TCATGTAGATCAAAGGTTAAGAAAGCCGAAGCCT	1.74	2.28	0.326	2.06	-0.197	4.5	8.22	8.1	7.58	8.85	2.23	3.59	0.546	0.593	1.17	2.12	0.246	3.29	0.881	1.91
ATCTCTATGTAAAGATAGTTCAGTGAATGCAAAT	-0.132	0.583	0.163	0.261	0.232	0.222	0.759	0.0606	0.319	0.173	-0.623	-0.061	0.754	1.67	0.106	0.604	0.457	0.433	0.866	0.242
TTGCCTAGGTCATGCGGGCCAGTATAGTGTCGGC	4.05	2.72	0.0559	1.52	-0.792	3.42	2.01	2.28	-0.182	1.06	1.47	2.82	0.433	-0.575	0.753	1.39	-0.692	2.31	-0.448	3.82
ACAGACAGGTGATGAAGGTAACCCAGGCTATCAT	-0.0743	-0.103	-0.116	-0.241	-0.475	0.302	0.814	0.0501	0.126	-0.204	-0.12	0.789	0.463	0.0514	0.225	-0.103	-0.0491	0.412	-0.333	0.413
TAGCCTAGGTCATGGGGGCCAGTATAGTGTCGGC	4.96	4	0.742	4.86	5.38	4.64	4.04	4.26	1.09	3.11	1.91	4.23	4.89	4.09	2.19	3.01	0.254	3.41	0.4	4.04
ATCGAAAGGTCGAAGGTGATTATACCCACCCGAA	4.31	3.69	0.425	2.92	0.626	4.48	4.21	4.47	2.33	3.99	0.155	2	1.25	0.935	1.86	2.89	0.393	4.03	0.957	3.5
CCTCGCAGGCCAGGGTCACTCAAGCATTTCGCTT	2.11	1.69	-0.251	2.06	-0.654	3.01	0.19	1.04	-0.771	0.0823	-0.539	0.241	-0.923	-1.57	1.02	2.49	-0.431	3.1	-0.222	2.54
TCATATAGGTAAAAGTGAAAGTCGAACGATATGA	0.173	0.399	-0.314	-0.0823	0.0543	1.84	3.25	4.43	4.62	4.68	3.02	2.69	1.14	1.16	0.424	0.212	0.0345	0.234	0.539	0.22
CTACCAAGGTGAACACGGTCGTTGATTACTATTC	0.926	0.679	0.219	1.01	-0.319	1.35	0.647	0.659	-0.147	0.147	2.72	2.43	0.613	-0.0431	0.251	0.292	0.00892	0.57	0.749	1.88
TAGACTAGGTCATTCAGGGGCCAGTATAGAAAGC	4.16	3.02	0.5	2.45	1.5	3.77	5.02	4.54	2.12	3.67	6.24	6.36	3.24	2	2.65	2.21	0.176	3.32	0.508	3.64
ATATGTAGGTTATATCCGGGTCATTCAGGCTATG	2.15	4.34	3.29	2.93	1.44	4.19	4.45	4.07	1.69	3.33	6.81	6.59	5.13	2.59	3.38	3.78	2.63	3.9	1.12	2.13
